Source: PubChem BioAssay (EPA / NIEHS)
Active and inactive are the calls of the source. Rule for the calls: active = hit-call score of the fitted dose curve at least 0.9, where 1 is the maximum; inactive = score below 0.9.

What was measured:
[1] = ATG_GLI_CIS: Attagene CIS-FACTORIAL HepG2 Assay for human Zinc Finger Protein GLI1 (AID 2282945); settings: HepG2, Attagene cis-factorial reporter mRNA, GLI element; actives raise or lower the signal
Outline: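 Bidirectional curve fits relative to DMSO, using reporter mRNA levels from RT-PCR plus capillary electrophoresis. Cells were HepG2 transiently carrying cis-regulated reporter constructs, harvested 24 h after dosing.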

[2] = biological target: Bile acid receptor (Homo sapiens) (UniProt Q96RI1); assay: ATG_IR1_CIS: Attagene CIS-FACTORIAL HepG2 Assay for human Nuclear Receptor Subfamily 1 Group H Member 4 (NR1H4), IR1 submotif (AID 2282946); settings: IR1 reporter transcription, actives raise or lower the signal
Sequence of Bile acid receptor (Homo sapiens) (Q96RI1 whole entry, looked up): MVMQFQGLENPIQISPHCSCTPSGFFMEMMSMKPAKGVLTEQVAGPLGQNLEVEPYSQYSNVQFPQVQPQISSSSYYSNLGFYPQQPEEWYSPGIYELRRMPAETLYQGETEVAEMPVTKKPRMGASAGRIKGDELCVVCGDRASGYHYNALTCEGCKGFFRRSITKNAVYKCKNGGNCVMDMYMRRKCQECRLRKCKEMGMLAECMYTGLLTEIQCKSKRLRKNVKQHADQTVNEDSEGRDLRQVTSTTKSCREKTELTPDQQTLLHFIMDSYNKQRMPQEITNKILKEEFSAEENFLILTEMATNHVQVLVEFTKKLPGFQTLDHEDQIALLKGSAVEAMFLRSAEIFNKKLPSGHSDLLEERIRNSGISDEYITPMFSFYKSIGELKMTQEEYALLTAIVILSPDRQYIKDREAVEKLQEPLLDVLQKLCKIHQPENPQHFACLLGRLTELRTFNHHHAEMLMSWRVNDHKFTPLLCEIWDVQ
Outline: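 HepG2 cells transiently transfected with multiplexed cis-element reporter units read endogenous transcription factor activity. After 24 h compound exposure, reporter mRNA was quantified by RT-PCR, fluorescent labelling, HpaI digestion and capillary electrophoresis; bidirectional fitting versus DMSO baseline.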

[3] = ATG_GRE_CIS: Attagene CIS-FACTORIAL HepG2 Assay for human Glucocorticoid Response Elements (GRE) (AID 2282947); settings: HepG2 GRE cis-reporter, Attagene multiplex mRNA; actives raise or lower the signal
Outline: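 Reporter transcripts read by RT-PCR with capillary electrophoresis fluorescence after a 24 h chemical exposure of HepG2 cells transiently transfected with multiple cis-element reporter units. Gain or loss fitted against DMSO.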

[4] = ATG_ISRE_CIS: Attagene CIS-FACTORIAL HepG2 Assay for human Interferon Regulatory Factor 1 (IRF1) binding to an Interferon-Stimulated Response Element (ISRE) (AID 2282948); settings: HepG2 ISRE cis-reporter (Attagene), mRNA transcription readout; actives raise or lower the signal
Outline: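 Read-out: fluorescent RT-PCR products resolved by capillary electrophoresis, reporting endogenous transcription factor activity via ISRE-driven reporter mRNA in transfected HepG2 cells dosed for 24 h; gain or loss fitted relative to DMSO.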

[5] = ATG_M_32_CIS: Attagene CIS-FACTORIAL HepG2 Assay for M32 Transcription Factor (Internal Marker) (AID 2282949); settings: HepG2 Attagene cis-factorial M32 reporter, mRNA; actives raise or lower the signal;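 note: background control marker of the multiplexed CIS panel rather than a real target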
Outline: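 HepG2 human liver cells transiently transfected with cis-promoter-driven multiple reporter transcription units, dosed 24 h. Reporter mRNA quantified by RT-PCR, FAM-labelled primer extension, HpaI digest and capillary electrophoresis; bidirectional fit versus DMSO baseline.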

[6] = ATG_M_06_CIS: Attagene CIS-FACTORIAL HepG2 Assay for M06 Transcription Factor (Internal Marker) (AID 2282950); settings: HepG2 Attagene CIS-FACTORIAL M06 internal marker reporter; actives raise or lower the signal
Outline: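 Serves as a background control readout. Transfected HepG2 exposed to compounds for 24 h, then reporter transcripts quantified by fluorescent RT-PCR and capillary electrophoresis. Both directions fitted against DMSO baseline.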

[7] = biological target: Hypoxia-inducible factor 1-alpha (Homo sapiens) (UniProt Q16665); assay: ATG_HIF1a_CIS: Attagene CIS-FACTORIAL HepG2 Assay for human Hypoxia Inducible Factor 1 (HIF1A) (AID 2282951); settings: HepG2 Attagene cis-factorial HIF1a reporter transcription; actives raise or lower the signal
Sequence of Hypoxia-inducible factor 1-alpha (Homo sapiens) (Q16665 whole entry, looked up, the tested form may be a part): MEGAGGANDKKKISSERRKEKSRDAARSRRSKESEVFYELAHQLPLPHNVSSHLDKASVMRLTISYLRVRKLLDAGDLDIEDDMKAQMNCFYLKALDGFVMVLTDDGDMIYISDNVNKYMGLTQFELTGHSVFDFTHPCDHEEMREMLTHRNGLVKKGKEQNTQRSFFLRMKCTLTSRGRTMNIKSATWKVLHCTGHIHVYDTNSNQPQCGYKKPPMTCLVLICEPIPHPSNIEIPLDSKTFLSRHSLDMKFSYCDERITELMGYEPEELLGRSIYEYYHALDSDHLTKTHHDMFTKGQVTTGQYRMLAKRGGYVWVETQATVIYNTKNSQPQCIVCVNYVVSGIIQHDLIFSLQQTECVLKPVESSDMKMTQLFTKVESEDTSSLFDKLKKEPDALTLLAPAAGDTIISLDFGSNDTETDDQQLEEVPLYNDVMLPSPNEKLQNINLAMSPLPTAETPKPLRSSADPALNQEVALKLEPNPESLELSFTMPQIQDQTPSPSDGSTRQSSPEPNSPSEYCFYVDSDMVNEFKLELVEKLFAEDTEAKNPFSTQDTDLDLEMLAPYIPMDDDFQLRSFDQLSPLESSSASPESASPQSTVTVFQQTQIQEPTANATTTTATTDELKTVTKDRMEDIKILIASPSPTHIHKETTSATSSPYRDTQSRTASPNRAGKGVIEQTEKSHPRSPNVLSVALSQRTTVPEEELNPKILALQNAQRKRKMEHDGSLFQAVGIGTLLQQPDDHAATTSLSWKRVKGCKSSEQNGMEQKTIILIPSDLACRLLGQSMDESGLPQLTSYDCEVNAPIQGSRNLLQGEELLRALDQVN
Outline: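 Transient MRTU transfection of human HepG2 liver cells, 24 h compound treatment, then total RNA isolation, oligo(dT) reverse transcription, PCR amplification, fluorescent labelling and capillary electrophoresis of reporter fragments. Gain or loss relative to DMSO.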

[8] = biological target: Heat shock factor protein 1 (Homo sapiens) (UniProt Q00613); assay: ATG_HSE_CIS: Attagene CIS-FACTORIAL HepG2 Assay for human Heat Shock Transcription Factor 1 (HSE) (AID 2282953); settings: HepG2 HSE cis-reporter, Attagene RNA transcription; actives raise or lower the signal
Sequence of Heat shock factor protein 1 (Homo sapiens) (Q00613 whole entry, looked up): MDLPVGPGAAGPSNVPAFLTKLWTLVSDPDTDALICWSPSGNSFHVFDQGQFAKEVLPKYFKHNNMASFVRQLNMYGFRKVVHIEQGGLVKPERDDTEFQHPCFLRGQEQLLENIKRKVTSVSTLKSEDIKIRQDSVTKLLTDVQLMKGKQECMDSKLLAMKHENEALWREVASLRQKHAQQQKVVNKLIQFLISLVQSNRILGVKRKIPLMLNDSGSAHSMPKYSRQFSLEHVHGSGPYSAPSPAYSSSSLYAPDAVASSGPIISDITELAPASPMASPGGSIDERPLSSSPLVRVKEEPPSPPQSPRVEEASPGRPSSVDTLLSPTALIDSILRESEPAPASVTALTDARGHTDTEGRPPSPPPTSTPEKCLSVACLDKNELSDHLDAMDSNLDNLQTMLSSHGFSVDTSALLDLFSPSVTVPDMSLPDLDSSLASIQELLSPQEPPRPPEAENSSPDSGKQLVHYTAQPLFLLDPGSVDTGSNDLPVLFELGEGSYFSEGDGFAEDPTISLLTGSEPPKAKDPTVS
Outline: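 Endogenous transcription factor activity in transiently transfected HepG2, read as reporter mRNA by RT-PCR with fluorescent capillary electrophoresis after 24 h. Gain or loss of signal fitted versus DMSO baseline.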

[9] = ATG_MRE_CIS: Attagene CIS-FACTORIAL HepG2 Assay for human Metal Responsive Element (MRE) (AID 2282954); settings: HepG2 MRE cis-reporter transcription, Attagene multiplex; actives raise or lower the signal
Outline: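 Endogenous MRE-dependent transcription read as reporter mRNA in transiently transfected human HepG2 cells at 24 h. RNA reverse-transcribed, PCR-amplified, labelled and resolved by capillary electrophoresis; gain or loss relative to DMSO.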

[10] = biological target: Paired box protein Pax-6 (Homo sapiens) (UniProt P26367); assay: ATG_Pax6_CIS: Attagene CIS-FACTORIAL HepG2 Assay for human Paired Box 6 (PAX6) (AID 2282956); settings: HepG2 CIS-FACTORIAL PAX6 reporter transcription, RNA readout; actives raise or lower the signal
Sequence of Paired box protein Pax-6 (Homo sapiens) (P26367 whole entry, looked up): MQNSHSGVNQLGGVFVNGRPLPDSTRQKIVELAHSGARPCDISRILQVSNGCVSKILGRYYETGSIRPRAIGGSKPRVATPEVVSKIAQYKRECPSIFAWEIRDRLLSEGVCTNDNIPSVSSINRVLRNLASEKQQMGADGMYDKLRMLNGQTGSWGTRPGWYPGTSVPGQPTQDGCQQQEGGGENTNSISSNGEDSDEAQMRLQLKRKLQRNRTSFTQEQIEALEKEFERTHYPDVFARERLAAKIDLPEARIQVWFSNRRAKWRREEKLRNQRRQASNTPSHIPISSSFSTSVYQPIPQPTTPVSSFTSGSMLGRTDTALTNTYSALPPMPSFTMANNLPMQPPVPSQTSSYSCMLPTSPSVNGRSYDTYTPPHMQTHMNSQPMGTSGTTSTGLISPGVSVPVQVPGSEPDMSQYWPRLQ
Outline: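 Readout: reporter transcript fluorescence after RT-PCR and capillary electrophoresis. Cells: HepG2, transiently transfected with cis-regulated MRTUs. Exposure 24 h. Gain or loss of signal fitted bidirectionally relative to DMSO.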

[11] = ATG_PXRE_CIS: Attagene CIS-FACTORIAL HepG2 Assay for human Pregnane X Receptor Element (PXRE) (AID 2282957); settings: HepG2 Attagene CIS-FACTORIAL PXRE reporter, mRNA; actives raise or lower the signal
Outline: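 Read-out: fluorescence of reporter-specific RT-PCR products resolved by capillary electrophoresis, fitted bidirectionally relative to DMSO. Human HepG2 liver cells carried transfected cis-promoter reporter units and were exposed to chemicals for 24 h.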

[12] = ATG_PPRE_CIS: Attagene CIS-FACTORIAL HepG2 Assay for human Peroxisome Proliferator-activated Response Element (PPRE) (AID 2282958); settings: HepG2 PPRE cis-element reporter, Attagene transcription factor profiling; actives raise or lower the signal
Outline: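 HepG2, transient MRTU transfection (cis promoter elements, endogenous TFs). 24 h dosing. RNA → oligo(dT) RT → PCR → 6-FAM primer extension → HpaI digest → CE. Bidirectional fit vs DMSO.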

[13] = ATG_RORE_CIS: Attagene CIS-FACTORIAL HepG2 Assay for human RAR-related Orphan Receptor Element (RORE) (AID 2282959); settings: HepG2 Attagene cis-factorial RORE reporter, mRNA; actives raise or lower the signal
Outline: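 Transient MRTU transfection of human HepG2 liver cells (FuGene 6); 24 h compound exposure; TriZol RNA, oligo(dT) RT, PCR, FAM labeling, HpaI cut, CE fragment analysis. DMSO = negative control/baseline.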

[14] = ATG_Sox_CIS: Attagene CIS-FACTORIAL HepG2 Assay for human SRY-box transcription factor (SOX) (AID 2282960); settings: HepG2 Attagene cis-factorial SOX reporter, mRNA; actives raise or lower the signal
Outline: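 Endogenous factor activity in human liver HepG2 cells carrying transfected cis-regulated reporter units. RNA taken 24 h post-dose, reverse-transcribed, PCR-amplified and sized by capillary electrophoresis. Gain or loss of signal fitted relative to DMSO.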

[15] = biological target: Transcription factor Sp1 (Homo sapiens) (UniProt P08047); assay: ATG_Sp1_CIS: Attagene CIS-FACTORIAL HepG2 Assay for human Specificity Protein 1 (Sp1) (AID 2282961); settings: HepG2 Sp1 cis-reporter transcription, actives raise or lower the signal
Sequence of Transcription factor Sp1 (Homo sapiens) (P08047 whole entry, looked up): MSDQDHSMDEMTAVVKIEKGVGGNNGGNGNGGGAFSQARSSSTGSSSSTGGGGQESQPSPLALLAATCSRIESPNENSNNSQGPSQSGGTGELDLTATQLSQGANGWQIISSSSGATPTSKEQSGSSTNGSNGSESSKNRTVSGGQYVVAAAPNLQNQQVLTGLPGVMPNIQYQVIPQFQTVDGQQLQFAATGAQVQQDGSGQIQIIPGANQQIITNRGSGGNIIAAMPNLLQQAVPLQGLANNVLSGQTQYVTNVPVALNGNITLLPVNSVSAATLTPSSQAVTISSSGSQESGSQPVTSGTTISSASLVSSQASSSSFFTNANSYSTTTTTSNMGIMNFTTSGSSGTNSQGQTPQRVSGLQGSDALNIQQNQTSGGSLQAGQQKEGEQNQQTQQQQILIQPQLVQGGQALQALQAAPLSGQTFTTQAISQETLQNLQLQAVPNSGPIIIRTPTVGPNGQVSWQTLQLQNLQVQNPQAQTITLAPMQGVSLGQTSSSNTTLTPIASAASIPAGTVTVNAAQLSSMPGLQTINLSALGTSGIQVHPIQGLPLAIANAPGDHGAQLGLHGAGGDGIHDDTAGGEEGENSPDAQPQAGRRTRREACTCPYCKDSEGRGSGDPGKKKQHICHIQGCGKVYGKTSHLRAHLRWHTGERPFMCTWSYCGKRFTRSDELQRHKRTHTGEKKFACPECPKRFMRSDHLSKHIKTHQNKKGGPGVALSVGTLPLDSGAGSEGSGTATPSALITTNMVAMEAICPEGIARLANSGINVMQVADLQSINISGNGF
Outline: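 Transient MRTU-transfected HepG2, 24 h compound exposure. Total RNA → oligo(dT) RT → PCR of reporter → 6-FAM primer extension → HpaI digest → CE. Endpoint fitted both directions vs DMSO.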

[16] = ATG_SREBP_CIS: Attagene CIS-FACTORIAL HepG2 Assay for human Sterol Regulatory Element Binding (SREBP) (AID 2282962); settings: HepG2 Attagene cis-factorial SREBP reporter, mRNA; actives raise or lower the signal
Outline: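 Readout: fluorescent reporter-transcript peaks resolved by capillary electrophoresis after RT-PCR. Cells were human HepG2 carrying transfected cis-promoter reporter constructs, dosed for 24 h. Gain or loss of signal was fitted against DMSO controls.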

[17] = biological target: Signal transducer and activator of transcription 3 (Homo sapiens) (UniProt P40763); assay: ATG_STAT3_CIS: Attagene CIS-FACTORIAL HepG2 Assay for human Signal Transducer and Activator of Transcription 3 (STAT3) (AID 2282963); settings: HepG2, Attagene cis-factorial STAT3 reporter transcription; actives raise or lower the signal
Sequence of Signal transducer and activator of transcription 3 (Homo sapiens) (P40763 whole entry, looked up): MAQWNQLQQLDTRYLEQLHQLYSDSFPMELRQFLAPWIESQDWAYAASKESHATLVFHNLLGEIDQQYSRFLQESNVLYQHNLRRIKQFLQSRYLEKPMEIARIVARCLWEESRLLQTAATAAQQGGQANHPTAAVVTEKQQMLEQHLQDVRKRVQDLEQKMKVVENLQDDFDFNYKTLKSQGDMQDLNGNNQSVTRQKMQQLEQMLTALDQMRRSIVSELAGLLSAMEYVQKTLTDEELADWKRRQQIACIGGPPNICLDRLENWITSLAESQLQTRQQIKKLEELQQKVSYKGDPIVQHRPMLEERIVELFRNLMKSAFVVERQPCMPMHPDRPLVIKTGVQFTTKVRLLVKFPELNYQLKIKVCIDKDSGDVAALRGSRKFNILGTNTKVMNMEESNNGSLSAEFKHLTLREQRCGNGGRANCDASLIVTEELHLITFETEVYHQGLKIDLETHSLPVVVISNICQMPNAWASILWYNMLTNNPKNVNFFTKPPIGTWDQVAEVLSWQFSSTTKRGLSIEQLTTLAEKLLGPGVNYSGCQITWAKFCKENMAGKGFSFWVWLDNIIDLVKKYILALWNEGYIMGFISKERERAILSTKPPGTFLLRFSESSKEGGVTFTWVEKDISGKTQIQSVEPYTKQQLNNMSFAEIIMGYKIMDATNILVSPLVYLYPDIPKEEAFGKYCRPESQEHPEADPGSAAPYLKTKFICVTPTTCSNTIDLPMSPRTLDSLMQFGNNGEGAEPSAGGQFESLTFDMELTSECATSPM
Outline: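 Readout is reporter transcript quantified by RT-PCR and capillary electrophoresis, with 6-FAM primer extension and HpaI digestion. Total RNA is taken 24 h after dosing transiently transfected HepG2 carrying cis-regulated reporter units. Bidirectional fit against DMSO.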

[18] = ATG_TA_CIS: Attagene CIS-FACTORIAL HepG2 Assay for human TA Basal Promoter (AID 2282964); settings: HepG2 Attagene CIS-factorial TA basal promoter reporter; actives raise or lower the signal
Outline: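 Background-control readout: TA basal promoter reporter mRNA, fitted in both directions relative to DMSO. Measured by RT-PCR and capillary electrophoresis 24 hours after treating HepG2 human liver cells transiently carrying multiplexed cis-regulated reporter constructs.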

[19] = biological target: Hepatocyte nuclear factor 6 (Homo sapiens) (UniProt Q9UBC0); assay: ATG_HNF6_CIS: Attagene CIS-FACTORIAL HepG2 Assay for human Hepatocyte Nuclear Factor 6 (HNF6) (AID 2282952); settings: HepG2 Attagene cis-factorial HNF6 reporter transcription; actives raise or lower the signal
Sequence of Hepatocyte nuclear factor 6 (Homo sapiens) (Q9UBC0 whole entry, looked up, the tested form may be a part): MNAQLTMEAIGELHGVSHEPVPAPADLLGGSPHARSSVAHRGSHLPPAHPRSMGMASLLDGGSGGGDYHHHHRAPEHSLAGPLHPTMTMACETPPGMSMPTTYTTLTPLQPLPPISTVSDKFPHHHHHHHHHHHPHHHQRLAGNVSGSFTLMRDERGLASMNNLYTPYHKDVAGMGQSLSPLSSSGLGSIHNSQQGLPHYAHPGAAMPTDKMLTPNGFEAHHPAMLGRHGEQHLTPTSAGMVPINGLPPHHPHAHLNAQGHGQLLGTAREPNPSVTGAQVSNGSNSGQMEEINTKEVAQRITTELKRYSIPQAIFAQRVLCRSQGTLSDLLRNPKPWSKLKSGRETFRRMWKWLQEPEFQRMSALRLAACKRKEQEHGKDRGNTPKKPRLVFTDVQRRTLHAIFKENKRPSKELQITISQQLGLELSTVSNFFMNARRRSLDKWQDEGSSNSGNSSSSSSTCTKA
Outline: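 Readout: fluorescent reporter-transcript fragments resolved by capillary electrophoresis after RT-PCR, reflecting endogenous factor activity in transfected HepG2. Exposure 24 h. Gain or loss of signal fitted bidirectionally against DMSO.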

[20] = ATG_PBREM_CIS: Attagene CIS-FACTORIAL HepG2 Assay for human Phenobarbital-responsive Enhancer Module (PBREM) (AID 2282955); settings: HepG2 PBREM cis-reporter, Attagene multiplexed transcription; actives raise or lower the signal
Outline: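 Endogenous transcription factors in human liver HepG2 cells drive a PBREM cis-element reporter, whose transcript level after 24 h treatment is quantified by RT-PCR with capillary electrophoresis; activity fitted in both directions against DMSO.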

Measured: AC50

CC(C)=NNC(N)=S
inactive: [1] | [2] | [3] | [4] | [5] | [6] | [8] | [9] | [10] | [11] | [12] | [13] | [14] | [15] | [16] | [17] | [18]
active: [7] 9.14 µM

CC1(C)CC(O)CC(C)(C)N1[O]
active: [2] 27.7 µM
inactive: [1] | [4] | [5] | [6] | [7] | [19] | [8] | [9] | [20] | [10] | [11] | [12] | [13] | [14] | [15] | [16] | [17] | [18]

COC(=O)CC(C)CCC=C(C)C (centres undefined)
active: [11] 69.2 µM
inactive: [1] | [2] | [3] | [5] | [6] | [7] | [19] | [8] | [9] | [10] | [12] | [13] | [14] | [15] | [16] | [17] | [18]

CC1CCC(C(C)(C)S)C(=O)C1 (centres undefined)
active: [11] 2.13 µM
inactive: [1] | [2] | [4] | [5] | [6] | [7] | [19] | [8] | [9] | [10] | [13] | [14] | [15] | [16] | [17] | [18]

CN(C)Cc1cc(CN(C)C)c(O)c(CN(C)C)c1
inactive: [1] | [2] | [3] | [4] | [5] | [6] | [7] | [8] | [20] | [11] | [13] | [15] | [16] | [17] | [18]

COc1nccnc1CC(C)C
inactive: [1] | [2] | [3] | [4] | [5] | [6] | [7] | [8] | [9] | [10] | [11] | [12] | [13] | [14] | [15] | [16] | [17] | [18]

O=C(OCc1ccccc1)c1ccc(O)cc1
active: [1] 167 µM | [7] 113 µM | [8] 168 µM | [9] 125 µM | [20] 63.7 µM | [11] 26.8 µM | [14] 100 µM | [16] 72.8 µM | [18] 100 µM
inactive: [2] | [3] | [5] | [6] | [19] | [13] | [15] | [17]

CC(C)[N+](C)(CCOC(=O)C1c2ccccc2Oc2ccccc21)C(C)C
inactive: [1] | [2] | [3] | [4] | [5] | [6] | [19] | [8] | [9] | [10] | [11] | [13] | [15] | [16] | [17] | [18]
active: [12] 42.7 µM
